# Experimental data published in PubChem BioAssay (Tox21).
# Records with an inconclusive call do not appear. A call without a number means that no potency is given here. Activity calls are given as the source filed them. Unless noted, calls follow the shape of the dose curve; as a rule, active = well fitted curve in the direction sought with a large enough effect in the repeat runs; inconclusive = weak or mixed curves; inactive = no such curve, though single readings can be large; an effect the other way counts as inactive or inconclusive.
# Assays:
# [1] = qHTS assay to identify small molecule antagonists of the estrogen receptor alpha (ER-alpha) signaling pathway using the BG1 cell line in the presence of 0.1 nM 17-beta-estradiol - cell viability counter screen (AID 1259241); also: nearly all actives have a fitted effect of over 40% in size
# Method in brief: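 Cytotoxicity counter-screen: live-cell protease activity measured by fluorescence (30 min reagent step) in the same wells. Cells were VM7Luc4E2 with endogenous ER-alpha and ERE-driven luciferase, treated 22 hr at 37C alongside 0.1 nM 17beta-estradiol final.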
# [2] = qHTS assay to identify small molecule antagonists of the androgen receptor (AR) signaling pathway using the MDA cell line in the presence of 0.5 nM R1881 - cell viability counter screen (AID 1259242); also: nearly all actives have a fitted effect of over 45% in size
# Method in brief: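 Concentration-response screen of compounds for toxicity in MDA-kb2 reporter cells: 16 hr at 37C with 0.5 nM R1881, endpoint live-cell protease fluorescence measured in the reporter wells.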
# [3] = biological target: Estrogen receptor (Homo sapiens) (UniProt P03372); assay: qHTS assay to identify small molecule antagonists of the estrogen receptor alpha (ER-alpha) signaling pathway using the BG1 cell line in the presence of 0.1 nM 17-beta-estradiol (AID 1259244); also: nearly all actives have a fitted effect of over 50% in size
# Estrogen receptor (Homo sapiens), sequence (P03372 whole entry, looked up): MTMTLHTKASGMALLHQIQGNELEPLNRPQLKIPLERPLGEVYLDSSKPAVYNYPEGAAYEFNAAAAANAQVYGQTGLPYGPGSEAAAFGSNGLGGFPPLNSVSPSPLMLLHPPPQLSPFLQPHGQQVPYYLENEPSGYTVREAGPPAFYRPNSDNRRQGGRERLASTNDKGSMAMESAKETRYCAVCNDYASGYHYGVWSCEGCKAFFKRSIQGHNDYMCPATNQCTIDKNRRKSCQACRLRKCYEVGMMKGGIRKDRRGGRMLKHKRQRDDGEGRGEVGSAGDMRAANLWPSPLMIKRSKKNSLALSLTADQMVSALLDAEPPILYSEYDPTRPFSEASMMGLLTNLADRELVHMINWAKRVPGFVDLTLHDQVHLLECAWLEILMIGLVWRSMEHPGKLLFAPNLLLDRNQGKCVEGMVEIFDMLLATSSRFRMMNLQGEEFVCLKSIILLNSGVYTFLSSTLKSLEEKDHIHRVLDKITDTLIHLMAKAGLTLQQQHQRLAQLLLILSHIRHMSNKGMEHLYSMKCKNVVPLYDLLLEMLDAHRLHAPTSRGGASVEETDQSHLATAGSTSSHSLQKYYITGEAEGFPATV
# Method in brief: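 Compounds were tested against 0.1 nM (final) 17beta-estradiol in VM7Luc4E2 cells, which express full-length ER-alpha and an ERE-luciferase reporter; luminescence was recorded following 22 h exposure.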
# [4] = qHTS assay to identify small molecule HDAC inhibitors (AID 1259364); also: potency is read from the fitted curve at half-maximal effect;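 also: wild-type HCT-116 cells with endogenous class I/II HDAC activity; nearly all actives have a fitted effect of over 45% in size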
# Method in brief: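 Screening used wild-type human colon HCT-116 cells incubated overnight, dosed with compounds for 2 hours, and assayed with a homogeneous luminogenic HDAC I/II reagent for 30 minutes at room temperature.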
# [5] = qHTS assay to identify small molecule HDAC inhibitors - cell viability counter screen (AID 1259365); also: series mostly up to about 92 µM; nearly all actives have a fitted effect of over 50% in size
# Method in brief: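 CellTiter-Glo luminescence (30 min, room temperature) reported viability after a 2 h compound exposure at 37 C. Cells: wild-type HCT-116, 1,500 per well, seeded the night before.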
# [6] = qHTS assay to identify small molecule agonists of the sonic hedgehog signaling (Shh) pathway - cell viability counter screen (AID 1259366); also: nearly all actives have a fitted effect of over 50% in size
# Method in brief: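 Cytotoxicity counter screen: CellTiter-Fluor reagent added after 23 h compound exposure, then 1 h at 37C and fluorescence read. Cells were 3T3 Gli1-Luc, seeded 2,000 per well and dosed 4 h post-plating.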
# [7] = qHTS assay to identify small molecule agonists of the sonic hedgehog signaling (Shh) pathway (AID 1259368; calls by dose curve;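 also: NIH/3T3-derived 3T3Gli1-Luc cells carrying a stable Gli1-driven firefly luciferase reporter; series mostly up to about 92 µM; nearly all actives have a fitted effect of over 15% in size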)
# Method in brief: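 Hedgehog pathway agonism scored by increased firefly luciferase luminescence in 3T3Gli1-Luc cells treated 24 hr at 37 C; detection used a 30 min room-temperature reagent incubation.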
# [8] = biological target: Estrogen receptor beta (Homo sapiens) (UniProt Q92731); assay: qHTS assay to identify small molecule antagonists of the estrogen receptor beta (ER-beta) signaling pathway (AID 1259378; active = well fitted inhibition curve with a large enough effect in the signal ratio in the repeat runs, not every such curve was filed as active; the % refers to the signal ratio)
# Estrogen receptor beta (Homo sapiens), sequence (Q92731 whole entry, looked up): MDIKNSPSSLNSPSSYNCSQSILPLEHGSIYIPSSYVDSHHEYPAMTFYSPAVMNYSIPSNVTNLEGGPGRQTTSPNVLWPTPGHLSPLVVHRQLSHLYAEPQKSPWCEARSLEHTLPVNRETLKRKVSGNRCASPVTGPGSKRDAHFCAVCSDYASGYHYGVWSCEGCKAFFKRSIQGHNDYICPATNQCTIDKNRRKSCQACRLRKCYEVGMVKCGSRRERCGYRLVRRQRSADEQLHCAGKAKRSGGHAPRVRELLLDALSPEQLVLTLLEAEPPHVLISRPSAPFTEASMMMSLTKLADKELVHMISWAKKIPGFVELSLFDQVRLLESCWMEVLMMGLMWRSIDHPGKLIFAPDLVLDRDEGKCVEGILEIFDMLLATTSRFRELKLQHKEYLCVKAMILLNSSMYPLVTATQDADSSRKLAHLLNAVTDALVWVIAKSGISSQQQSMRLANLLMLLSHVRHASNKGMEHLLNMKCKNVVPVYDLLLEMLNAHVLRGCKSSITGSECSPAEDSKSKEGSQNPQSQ
# Method in brief: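 ER-beta-UAS-bla HEK293T cells in 2% charcoal-stripped FBS medium treated with compound plus 1nM final 17-beta-estradiol for 16 hr at 37C. Beta-lactamase reporter read by FRET substrate fluorescence after 2 hours at room temperature.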
# [9] = qHTS assay to identify small molecule agonists of the androgen receptor (AR) signaling pathway in the presence of an antagonist - cell viability counter screen (AID 1259379);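 also: MDA-kb2 human breast cancer cells carrying an MMTV luciferase reporter; series mostly up to about 92 µM; nearly all actives have a fitted effect of over 25% in size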
# Method in brief: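 MDA-kb2 viability measured by CellTiter-Fluor fluorescence in the same wells as the luciferase signal; nilutamide 3.0uM final; 15-point compound titration; 16 hr at 37C.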
# [10] = qHTS assay to identify small molecule antagonists of the estrogen receptor beta (ER-beta) signaling pathway - cell viability counter screen (AID 1259382); also: series mostly up to about 92 µM; nearly all actives have a fitted effect of over 55% in size
# Method in brief: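 Readout: luminescence, CellTiter-Glo, same wells as bla assay. System: ER-beta-UAS-bla GripTite HEK293T, 2% charcoal-stripped FBS. Exposure: compounds plus 1nM 17-beta-estradiol, 16 hr, 37C.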
# [11] = biological target: Estrogen receptor (Homo sapiens) (UniProt P03372); assay: qHTS assay to identify small molecule agonists of the estrogen receptor alpha (ER-alpha) signaling pathway in the presence of an antagonist (AID 1259383; calls by dose curve; also: top concentration of the series differs between compounds; nearly all actives have a fitted effect of over 15% in size)
# Method in brief: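 Quantitative HTS confirmation: compounds titrated at 15 concentrations onto estrogen-deprived VM7Luc4E2 cells carrying a four-ERE luciferase construct, with ICI-182,780 present at 10.0nM final. Signal is luminescence after 22hr exposure.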
# [12] = qHTS assay to identify small molecule agonists or antagonists of the thyroid stimulating hormone receptor (TSHR) signaling pathway - wild type cell line counter screen (AID 1259384; calls by dose curve)
# Method in brief: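 Wild-type Hek293 cells, 800/well, 18 h at 37C, then compound with Ro20-1724 for 30 min RT. cAMP by HTRF (cAMP-d2/anti-cAMP cryptate), 1 h RT, fluorescence read. 15 concentrations, triplicates.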
# [13] = biological target: Thyrotropin receptor (Homo sapiens) (UniProt P16473); assay: qHTS assay to identify small molecule antagonists of the thyroid stimulating hormone receptor (TSHR) signaling pathway (AID 1259385; calls by dose curve; also: nearly all actives have a fitted effect of over 20% in size)
# Thyrotropin receptor (Homo sapiens), sequence (P16473 whole entry, looked up): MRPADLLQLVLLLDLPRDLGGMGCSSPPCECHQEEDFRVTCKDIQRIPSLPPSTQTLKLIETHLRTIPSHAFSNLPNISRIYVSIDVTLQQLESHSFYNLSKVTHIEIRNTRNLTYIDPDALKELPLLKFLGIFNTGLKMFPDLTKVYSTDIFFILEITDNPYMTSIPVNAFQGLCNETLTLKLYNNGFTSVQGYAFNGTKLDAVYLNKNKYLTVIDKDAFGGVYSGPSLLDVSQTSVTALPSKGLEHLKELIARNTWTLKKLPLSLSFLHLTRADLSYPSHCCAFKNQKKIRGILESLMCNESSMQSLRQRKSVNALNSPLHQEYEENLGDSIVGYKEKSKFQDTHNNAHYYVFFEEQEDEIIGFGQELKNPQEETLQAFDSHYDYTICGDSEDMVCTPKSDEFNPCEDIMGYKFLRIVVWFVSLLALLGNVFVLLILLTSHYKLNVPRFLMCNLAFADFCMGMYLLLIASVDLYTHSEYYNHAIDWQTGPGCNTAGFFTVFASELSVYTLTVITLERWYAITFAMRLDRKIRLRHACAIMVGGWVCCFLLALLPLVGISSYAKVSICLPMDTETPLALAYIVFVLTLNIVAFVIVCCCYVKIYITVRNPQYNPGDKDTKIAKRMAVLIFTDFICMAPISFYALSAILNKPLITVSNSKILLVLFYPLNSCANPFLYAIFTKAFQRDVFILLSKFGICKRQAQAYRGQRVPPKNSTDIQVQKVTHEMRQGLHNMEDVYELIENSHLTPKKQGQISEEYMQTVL
# Method in brief: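 TSHR-HEK293 cells (800/well) plated 18 h, then compounds with Ro20-1724 and TSH at 1.5 ng/mL final, 30 min at room temperature. cAMP quantified by HTRF (cAMP-d2/anti-cAMP-cryptate, 1 h); 15 concentrations in triplicate.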
# [14] = qHTS assay to identify small molecule phospholipidosis (PLD) inducers (AID 1259344; active = well fitted curve in the direction sought with a large enough effect; an effect the other way counts as inactive or inconclusive)
# Method in brief: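 Read-out is LipidTOX Red fluorescence (ex 595/em 615) imaged in HepG2 cells after 24 h compound exposure at 37 C, with Hoechst nuclear counterstain (ex 352/em 461) allowing per-cell normalisation.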
# [15] = qHTS assay to identify small molecule antagonists of the sonic hedgehog signaling (Shh) pathway - cell viability counter screen (AID 1259367); also: nearly all actives have a fitted effect of over 55% in size
# Method in brief: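 Fluorescence read-out (CellTiter-Fluor, 1 hr at 37C) taken after 23 hr compound treatment of 3T3 Gli1-Luc cells stimulated with conditioned medium. Cells were seeded at 2,000 per well and pre-incubated 4 hr.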
# [16] = biological target: Estrogen receptor beta (Homo sapiens) (UniProt Q92731); assay: qHTS assay to identify small molecule agonists of the estrogen receptor beta (ER-beta) signaling pathway (AID 1259377; active = well fitted activation curve with a large enough effect in the signal ratio in the repeat runs, not every such curve was filed as active; the % refers to the signal ratio)
# Method in brief: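 Ratiometric beta-lactamase FRET read-out came after 2 h substrate loading at room temperature. It followed 16 h compound treatment at 37C of GripTite HEK293T cells carrying a UAS-bla reporter, plated in 2% charcoal-stripped FBS medium.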
# [17] = qHTS assay to identify small molecule agonists of the estrogen receptor beta (ER-beta) signaling pathway - cell viability counter screen (AID 1259380); also: nearly all actives have a fitted effect of over 30% in size
# Method in brief: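 Measured: luminescence from CellTiter-Glo after 30 min at room temperature, added to wells already read for the LiveBLAzer FRET reporter (2 hr substrate); ER-beta-UAS-bla HEK293T cells had 16 hr compound treatment at 37C, 5% CO2.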
# [18] = qHTS assay to identify small molecule antagonists of the sonic hedgehog signaling (Shh) pathway (AID 1259369; calls by dose curve; also: nearly all actives have a fitted effect of over 45% in size; also: potency is read from the fitted curve at half-maximal effect)
# Method in brief: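 NIH/3T3 stable Gli1-Luc clone, 2,000 cells/well, 4hr settle; cpd + conditioned medium 24hr; Luc reagent 30min RT; luminescence.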
# [19] = biological target: Androgen receptor (Homo sapiens) (UniProt P10275); assay: qHTS assay to identify small molecule agonists of the androgen receptor (AR) signaling pathway in the presence of an antagonist (AID 1259381; calls by dose curve; also: nearly all actives have a fitted effect of over 15% in size)
# Androgen receptor (Homo sapiens), sequence (P10275 whole entry, looked up): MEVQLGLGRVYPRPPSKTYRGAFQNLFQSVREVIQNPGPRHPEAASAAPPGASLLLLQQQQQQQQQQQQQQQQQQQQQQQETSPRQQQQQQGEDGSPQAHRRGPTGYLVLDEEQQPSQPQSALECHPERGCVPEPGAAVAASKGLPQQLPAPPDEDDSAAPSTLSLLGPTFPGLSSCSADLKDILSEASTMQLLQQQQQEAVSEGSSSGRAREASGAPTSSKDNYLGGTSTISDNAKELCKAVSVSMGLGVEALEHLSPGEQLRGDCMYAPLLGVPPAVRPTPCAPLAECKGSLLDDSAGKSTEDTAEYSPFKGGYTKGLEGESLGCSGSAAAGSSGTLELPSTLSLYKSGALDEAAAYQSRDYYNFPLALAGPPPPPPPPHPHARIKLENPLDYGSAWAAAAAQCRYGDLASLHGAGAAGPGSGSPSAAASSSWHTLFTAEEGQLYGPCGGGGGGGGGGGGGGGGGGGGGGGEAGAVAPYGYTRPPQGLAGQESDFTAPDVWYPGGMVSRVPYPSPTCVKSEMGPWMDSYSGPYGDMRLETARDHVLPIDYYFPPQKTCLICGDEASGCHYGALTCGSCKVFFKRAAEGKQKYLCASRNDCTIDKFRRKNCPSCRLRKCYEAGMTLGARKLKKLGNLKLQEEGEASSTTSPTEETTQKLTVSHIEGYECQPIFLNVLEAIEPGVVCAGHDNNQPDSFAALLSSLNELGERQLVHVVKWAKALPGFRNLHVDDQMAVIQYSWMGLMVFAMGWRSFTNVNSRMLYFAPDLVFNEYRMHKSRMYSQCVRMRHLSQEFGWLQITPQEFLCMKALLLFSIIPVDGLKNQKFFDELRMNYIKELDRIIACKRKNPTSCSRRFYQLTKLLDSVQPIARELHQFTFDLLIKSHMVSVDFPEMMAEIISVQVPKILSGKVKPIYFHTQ
# Method in brief: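 Luminescent ONE-Glo read, 30min at room temperature, follows 16hr compound exposure (15 concentrations) of MDA-kb2 cells at 37C, 0% CO2, with nilutamide added at 3.0uM final.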
Compound,outcome [1],outcome [2],Potency [3],Potency [4],outcome [5],Potency [6],outcome [7],Potency [8],Potency [9],Potency [10],Potency [11],Potency [12],Potency [13],outcome [14],Potency [15],outcome [16],Potency [17],Potency [18],Potency [19]
CCCCc1ccc(O)cc1,inactive,inactive,inactive,inactive,inactive,inactive,inactive,inactive,inactive,inactive,inactive,inactive,inactive,,,,,,
CN1CCC(O)(c2ccc(F)cc2)C(C(=O)c2ccc(F)cc2)C1 (stereo not given),inactive,inactive,,inactive,inactive,inactive,inactive,inactive,inactive,inactive,,inactive,inactive,inactive,inactive,inactive,inactive,,
CCOC(=O)CP(=O)(OCC)OCC,inactive,inactive,inactive,inactive,inactive,inactive,inactive,inactive,inactive,inactive,inactive,inactive,inactive,,,,inactive,,
CCCCOP(=O)(O)OCCCC,inactive,inactive,inactive,inactive,,inactive,inactive,inactive,inactive,,inactive,inactive,inactive,,inactive,,inactive,inactive,inactive
CN1C(=S)CN=C(c2ccccc2)c2cc(Cl)ccc21,inactive,inactive,,inactive,inactive,inactive,inactive,inactive,inactive,inactive,inactive,inactive,,inactive,inactive,inactive,inactive,6.68 µM (active),
[Cl][Sn]([Cl])([Cl])[Cl],inactive,inactive,inactive,inactive,inactive,inactive,,,inactive,inactive,inactive,,,,,,inactive,,
O=C1OC(CCN2CCCCC2)OC1(c1ccccc1)c1ccccc1 (stereo not given),inactive,inactive,inactive,inactive,inactive,,inactive,inactive,inactive,,inactive,inactive,inactive,,,inactive,,,inactive
N#CC(Cl)(Cl)Cl,inactive,inactive,inactive,inactive,,inactive,inactive,inactive,inactive,inactive,inactive,,,,inactive,,inactive,inactive,inactive
CCC1(c2ccccc2)C(=O)N=C(O)NC1=O (stereo not given),inactive,inactive,inactive,inactive,,inactive,inactive,inactive,inactive,inactive,inactive,inactive,inactive,,inactive,inactive,inactive,inactive,
CCOP(=O)(N=C1SCCS1)OCC,inactive,inactive,inactive,inactive,inactive,inactive,,inactive,inactive,inactive,inactive,inactive,inactive,,,inactive,,inactive,
OCCBr,inactive,inactive,inactive,inactive,,inactive,inactive,inactive,inactive,inactive,inactive,inactive,inactive,,,inactive,,,
Cc1cc(C)nc(Nc2ccccc2)n1,inactive,inactive,inactive,,inactive,inactive,inactive,,inactive,inactive,inactive,inactive,inactive,,inactive,,inactive,inactive,
CCOP(=S)(OCC)SCSP(=S)(OCC)OCC,inactive,inactive,inactive,inactive,inactive,,inactive,,inactive,,inactive,inactive,,,,inactive,,inactive,
c1cc[c]([Hg][c]2ccccc2)cc1,inactive,inactive,inactive,2.43 µM (active),,inactive,inactive,inactive,inactive,,,inactive,inactive,,,,,0.545 µM (active),inactive
CCOP(=S)(OCC)Oc1nc(Cl)n(C(C)C)n1,inactive,inactive,inactive,inactive,inactive,inactive,,,inactive,,inactive,inactive,,,,,inactive,,
C[N+](=O)[O-],inactive,inactive,inactive,inactive,,inactive,inactive,,inactive,,inactive,inactive,,,,,inactive,inactive,
O=C1OC(=O)C2C1C1(Cl)C(Cl)=C(Cl)C2(Cl)C1(Cl)Cl (stereo not given),inactive,inactive,inactive,inactive,,,inactive,inactive,inactive,inactive,inactive,inactive,inactive,,inactive,inactive,,inactive,
C=C(C)CN(CC)c1c([N+](=O)[O-])cc(C(F)(F)F)cc1[N+](=O)[O-],inactive,inactive,inactive,inactive,,inactive,inactive,inactive,inactive,,inactive,,,,inactive,inactive,inactive,inactive,
C[C@]12CC[C@H]3[C@@H](CC=C4C[C@@H](O)CC[C@@]43C)[C@@H]1CC[C@@H]2O,inactive,inactive,,inactive,inactive,inactive,inactive,inactive,inactive,inactive,,,,inactive,inactive,inactive,,inactive,
OC(Cn1cncn1)(c1ccc(F)cc1)c1ccccc1F (stereo not given),inactive,inactive,inactive,inactive,,inactive,inactive,inactive,inactive,inactive,inactive,inactive,inactive,,inactive,,,inactive,
